Drawing on PubChem BioAssay (EPA / NIEHS), this text covers AC50 and outcome for 17 compounds.

Records with an inconclusive call do not appear. Active and inactive are the calls of the source. The calls were made as follows: active = hit-call score of the fitted dose curve at least 0.9, where 1 is the maximum; inconclusive = response in the unintended direction; inactive = score below 0.9.

The nature of this assay: STM_H9_OrnCyssISnorm_ratio: Stemina devTOX quickPredict H9 human embryonic stem cell (hESC)-based Assay for Ornithine (ORN):Cystine (CYSS) Ratio (AID 2283714). As for the experimental part:
STM_H9_secretome utilizes undifferentiated H9 cells to measure relative changes in two metabolites, ornithine (ORN) and cystine (CYSS) in the secretome, targeting a critical drop in the ORN/CYSS ratio as a biomarker for developmental toxicity.STM_H9_OrnCyssISnorm_ratio is one of 10 components calculated in the STM_H9_secretome assay. It is the ratio value of OrnISnorm_perc to CyssISnorm_perc.Data from the assay component STM_H9_OrnCyssISnorm_ratio was analyzed at the assay endpoint STM_H9_OrnCyssISnorm_ratio in the positive analysis fitting direction relative to DMSO as the negative control and baseline of activity. Using a type of binding reporter, gain or loss-of-signal activity can be used to understand relative metabolite change.
H9 hESCs maintained in a pluripotent state were exposed to test compound for 72h with chemical replenishment with media replacement every 24h. Cell-conditioned media from the final 24-h treatment period was collected for analysis of the targeted biomarker, and cell viability of the corresponding cell layer was assessed. The chemical library was tested in blinded fashion. Each test plate included 1uM Methotrexate (MTX; Selleck Chemicals, Houston, Texas) as a positive reference, 5 nM MTX as a negative reference, 0.1% DMSO as the neutral (vehicle) control, and sample-level media blanks.H9 cell-conditioned media from the final 24-h treatment period was collected for analysis of the targeted biomarker and cell viability was measured from the corresponding cell layer. Cell viability was measured using the CellTiter-Fluor assay (Promega, Madison, Wisconsin) based on proteolytic cleavage of a substrate to fluorescent signal proportional to the number of living cells. The cell viability Relative Fluorescence Unit (RFU) was background corrected and normalized to mean RFU of the neutral control (0.1% DMSO). The collected H9-cell-conditioned media samples were processed for targeted biomarker analysis as described (Palmer et al., 2013). Briefly, spent media samples were deproteinized (40% acetonitrile) and processed for UPLC-HRMS. Data acquisition was performed using 4 separate UPLC-HRMS systems, consisting of an Agilent 1290 Infinity LC system (Agilent Technologies) interfaced with an Agilent high-resolution mass spectrometer (models G6520A, G6520B, G6530A, and G6224A). A Waters Acquity UPLC BEH Amide column (2.1mm x 50mm, 1.7lm particle size; Waters, Milford, Massachusetts) maintained at 40C was applied for separation of metabolites using a 6.5min solvent gradient with 0.1% formic acid in water and 0.1% formic acid in acetonitrile (1.0ml/min flow rate). Data were acquired using MassHunter Acquisition software (version B 04.00, Agilent Technologies). The extracted ion chromatogram (EIC) areas for ORN, CYSS, and their respective spike-in C13-standards were determined using the Agilent MassHunter Quantitative Analysis software, version B.05.00 or newer (Agilent Technologies), and data were normalized as described in Palmer et al. (2017).
Take `CCc1nc(N)nc(N)c1-c1ccc(Cl)cc1`: the AC50 was 31.1 µM (active).
`CCN(CC)CCOc1ccc(C(=C(Cl)c2ccccc2)c2ccccc2)cc1`: the AC50 is 2.53 µM (active).
In the case of `CC(=O)[C@@]1(O)CC[C@H]2[C@@H]3CCC4=CC(=O)CC[C@]4(C)[C@H]3CC[C@@]21C`, the AC50 is 73.4 µM (active).
Regarding `Cc1cn([C@H]2C=C[C@@H](CO)O2)c(=O)[nH]c1=O`, the result was inactive.
The same measure, in the same setting: next, `CCCCC(CC)COP(=O)(OCC(CC)CCCC)OCC(CC)CCCC` (configuration not stated): “inactive”; `CCCC[C@H]1CN(CC2CCOCC2)C(=O)OC12CCN(C1(C)CCN(C(=O)c3c(C)ncnc3C)CC1)CC2`: “inactive”.
The same measure, in the same setting: next, `Cc1cc(Cc2ccc(N)c(C)c2)ccc1N`: “inactive”.
In the case of `CN(C)CCCN1c2ccccc2Sc2ccc(Cl)cc21`, the AC50 was 0.897 µM (active).
Regarding `Nc1nc(Cl)nc2c1ncn2[C@H]1C[C@H](O)[C@@H](CO)O1`, the AC50 is 0.621 µM (active).
`CCc1cc(C2=C(C(=O)O)N(c3ccccc3C(F)(F)F)S(=O)(=O)c3ccccc32)cc2c1OCO2`: the result was inactive.
Still for that read-out and setting: with `O=C1OC(c2ccc(O)cc2)(c2ccc(O)cc2)c2ccccc21` the entry was “inactive”.
With `CCCCCCCCCC[N+](C)(C)[O-]`, the AC50 is 22.1 µM (active).
The same measure, in the same setting: with `Cc1ccc(C(C)(C)C)c(O)c1` the figure was 15 µM (active); with `O=C(O)CN(CC(=O)O)CC(=O)O`, 13 µM (active).
As to `O=C1NC(=O)C(c2ccccc2)(c2ccccc2)N1`, the outcome was inactive.
For `O=C(O)c1cccnc1`, the outcome was inactive.
Consider `Nc1nc(=S)c2[nH]cnc2[nH]1`, for which the AC50 is 2.97 µM (active).

What is called AC50 is the concentration giving half of the maximal activity seen.
